# Unmarked numbers belong to inactive results.
# Tests used:
# [1] = test system: Sporothrix brasiliensis CBS 133006; assay: growth inhibition relative to untreated control; higher = more growth inhibition (more antifungal activity), active = 80 or more; extreme values may be limits of the assay; details: 1 µM; 48 h
# How it was run: (§1)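 The reported figure is percent growth inhibition relative to untreated cells, from quadruplicate runs. Yeast-form cells of the reference isolates at 1 x 10^5 CFU/ml were exposed to library compounds at a final 1 μM for 48 h at 35°C in 5% CO2, and growth was assessed by microscopy and spectrophotometric readings.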
# [2] = test system: Sporothrix schenckii ATCC 32286; assay: as above; details: 1 µM; 48 h
# How it was run: as §1
Compound,growth inhibition [1],growth inhibition [2]
CO/N=C(\C(=O)OC)c1ccccc1CO/N=C(\C)c1cccc(C(F)(F)F)c1,96.8% (active),40%
CC1COC(Cn2cncn2)(c2ccc(Oc3ccc(Cl)cc3)cc2Cl)O1 (stereo not drawn),97% (active),70.2%
Cc1cc(C2=NOC(c3cc(Cl)c(F)c(Cl)c3)(C(F)(F)F)C2)ccc1C(=O)NCc1ccc2c(c1)C(C)(C)OB2O (stereo not drawn),14.5%,18.2%
Nc1c2c(nc3sc4c(c13)CCCC4)CCCC2,6.75%,17%
O=C1O[C@@H](CO)CN1c1cc(F)c(C2=CCN(Cc3ccccc3)CC2)c(F)c1,6.75%,0.5%
Cc1cccc(C(=O)Nc2ccnc(N(C)C3CCN(CC(C)C)CC3)c2)c1,5.5%,9%
CCc1nn(C)c(C(=O)NCc2ccc(Oc3ccc(C)cc3)cc2)c1Cl,93.2% (active),96.5% (active)
Cc1nn(Cc2ccccc2)c(Cl)c1C(=O)NC1CCCCCC1,21.5%,3%
CC1(C)OB(O)c2ccc(C3=NOC(c4cc(Cl)c(F)c(Cl)c4)(C(F)(F)F)C3)cc21 (stereo not drawn),0.5%,18%
CO[C@@H]1CN(c2ccc(C#CC3(O)CN4CCC3CC4)c(Cc3ccccc3)n2)C[C@H]1O (stereo partly drawn),9.75%,5.5%
CC(C)(C)C(O)C(Oc1ccc(-c2ccccc2)cc1)n1cncn1 (stereo not drawn),67.5%,61.8%
Cc1nn(C)c(C)c1NS(=O)(=O)c1c(Cl)cc(-c2ccnc(N3CCNCC3)c2)cc1Cl,15.2%,17.5%
O=C1O[C@@H](COc2ccon2)CN1c1cc(F)c(C2=CCN(Cc3ccccc3)CC2)c(F)c1,2%,0%
CO/C=C(/C(=O)OC)c1ccccc1Oc1cc(Oc2ccccc2C#N)ncn1,95.5% (active),27.5%
